# Structures can show the parent of a compound that is named as a salt.
# Legend:
# Details in all cases: 10 µM; exposure time 6 h
# [1] = system: Danio rerio larvae (5 dpf); assay: difference in excitability vs DMSO (percentage points); higher = more excitable than DMSO
# Procedure, shortened: (§1)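 In 96-well plates, 48 wild-type zebrafish larvae aged 5 dpf per compound received 100 µL egg water with library compound at 10 µM final for 6 h. Three hours into this, a 3-h programme of moving lines and 100 ms, 400Hz tones ran at 28.5 ℃ while plates were photographed every 6 s. Z-LaP Tracker scored the behaviours, and each is given as the compound mean minus the vehicle control mean in percentage points.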
# [2] = system: Danio rerio larvae (5 dpf); assay: difference in startle response vs DMSO (percentage points); higher = stronger startle than DMSO
# Procedure, shortened: as §1
# [3] = system: Danio rerio larvae (5 dpf); assay: difference in activity during first hour vs DMSO (percentage points); higher = more activity than DMSO
# Procedure, shortened: as §1
# [4] = system: Danio rerio larvae (5 dpf); assay: difference in habituation to acoustic stimuli vs DMSO (percentage points); higher = more habituation than DMSO
# Procedure, shortened: as §1
# [5] = system: Danio rerio larvae (5 dpf); assay: difference in combined optomotor response to red, green and blue moving lines vs DMSO (percentage points); higher = stronger optomotor response than DMSO
# Procedure, shortened: as §1
Compound,difference in excitability [1],difference in startle response [2],difference in activity during first hour [3],difference in habituation to acoustic stimuli [4],difference [5]
Cc1cccc(Nc2ccncc2S(=O)(=O)NC(=O)NC(C)C)c1 [Torasemide],6.87,-10.7,6.15,-5.49,-5.29
CC(C)(C)NC(=O)[C@H]1CC[C@H]2[C@@H]3CC[C@H]4NC(=O)C=C[C@]4(C)[C@H]3CC[C@]12C [Finasteride],11.1,3.35,10.8,-0.24,9
COc1ccccc1OCC(O)CN1CCN(CC(=O)Nc2c(C)cccc2C)CC1 (stereo not given) [Ranolazine (hydrochloride)],14.6,-5.16,4.7,3.56,2.81
Nc1ccn([C@@H]2CS[C@H](CO)O2)c(=O)n1 [Lamivudine],0.811,2.66,9.03,2.12,2.14
CC(=O)Oc1ccccc1C(=O)O [Aspirin],-1,2.44,2.02,1.42,2.52
CCC(=O)NC[C@@H]1C[C@H]1c1cccc2c1CCO2 [Tasimelteon],25,6.9,-17.9,-3.17,11.5
C/C(O)=C(\C#N)C(=O)Nc1ccc(C(F)(F)F)cc1,5.48,1.5,-4.86,6.45,3.09
CCC(=O)OCC(=O)[C@@]1(OC(=O)CC)[C@H](C)C[C@H]2[C@H]3[C@H]([C@@H](O)C[C@@]21C)[C@@]1(C)C=CC(=O)C=C1C[C@H]3Cl [Alclometasone Dipropionate],3.59,5.9,-1.03,-0.676,5.42
CO[C@@]1(NC(=O)Cc2cccs2)C(=O)N2C(C(=O)O)=C(COC(N)=O)CS[C@@H]21 [Cefoxitin (sodium salt)],2.72,3.22,3,1.06,10.4
CCOC(=O)[C@H](CCc1ccccc1)N[C@@H](C)C(=O)N1[C@H](C(=O)O)C[C@H]2CCCC[C@@H]21 [Trandolapril],-2.52,-0.34,2.67,-0.88,6.04
COC(=O)[C@@H]1CC2=CC(=O)CC[C@]2(C)[C@@]23O[C@@H]2C[C@@]2(C)[C@@H](CC[C@@]24CCC(=O)O4)[C@H]13 [Eplerenone],2.31,-5.25,4.97,4.87,4.83
C[N+](C)(C)CCOC(N)=O [Carbamoylcholine (chloride)],2.95,2.73,-0.038,1.09,1.31
Cc1ccc([C@@H]2O[C@H](CO)[C@@H](O)[C@H](O)[C@H]2O)cc1Cc1ccc(-c2ccc(F)cc2)s1 [Canagliflozin],1.05,-3.92,3.63,3.27,5.53
CCC1(C)CC(=O)NC1=O (stereo not given) [Ethosuximide],2.89,4.52,-3.89,4.09,0.956
CC(CCc1ccccc1)NCC(O)c1ccc(O)c(C(N)=O)c1 (stereo not given) [Labetalol (hydrochloride)],3.49,0.137,5.09,3.73,-2.36
C#C[C@]1(O)CC[C@H]2[C@@H]3CCC4=CC(=O)CC[C@@H]4[C@H]3C(=C)C[C@@]21CC [Etonogestrel],12.2,-2.36,0.0241,-5.37,10.4
Cc1cc2nc3c(=O)[nH]c(=O)nc-3n(C[C@H](O)[C@H](O)[C@H](O)COP(=O)(O)O)c2cc1C [Riboflavin 5'-monophosphate (sodium salt hydrate)],-1.24,-0.41,13.4,5.95,-0.41
Cc1c(-c2ccc(O)cc2)n(Cc2ccc(OCCN3CCCCCC3)cc2)c2ccc(O)cc12 [Bazedoxifene (acetate)],9.87,1.08,-9.97,-5.25,-3.93
Cc1ncc(CO)c(CO)c1O [Pyridoxine],-7.67,5.43,7.49,4.31,4.65
CC(C)(C(=O)O)c1ccc(C(O)CCCN2CCC(C(O)(c3ccccc3)c3ccccc3)CC2)cc1 (stereo not given) [Fexofenadine (hydrochloride)],4.09,2.98,11.3,0.612,5.51
CO[C@H]1/C=C/O[C@@]2(C)Oc3c(C)c(O)c4c(O)c(c(/C=N/N5CCN(C)CC5)c(O)c4c3C2=O)NC(=O)/C(C)=C\C=C\[C@H](C)[C@H](O)[C@@H](C)[C@@H](O)[C@@H](C)[C@H](OC(C)=O)[C@@H]1C [Rifampicin],2.43,2.9,8.79,-1.68,-3.29
Cc1cc(/C=C/C#N)cc(C)c1Nc1ccnc(Nc2ccc(C#N)cc2)n1 [Rilpivirine],9.16,-10.5,-18.2,-9.2,-12.5
Nc1nc(-n2cc(C(=O)O)c(=O)c3cc(F)c(N4CC(O)C4)c(Cl)c32)c(F)cc1F [Delafloxacin],14.4,12.8,-8.49,7.81,9.67
C[C@@H](c1ncncc1F)[C@](O)(Cn1cncn1)c1ccc(F)cc1F [Voriconazole],4.54,3.6,-18.9,3.51,5.07

# From the supplement of paper PMC10515830
